Data from PubChem BioAssay (NCATS).
“And” between values parts separate entries of the source, which are not always exact repeats. Equal entries are not always repeated. Records with an inconclusive call do not appear. Some structures have more than one record in an assay (separate samples or runs), and their calls can disagree. The source made the active and inactive calls. The call rests on the fitted dose curve; in most records, active means well fitted cell-killing curve with a large enough effect; inconclusive means small, poorly fitted or top-dose-only effect, or effect the other way; inactive means no such curve, though single readings can be large or run the other way. Peptide text beside a SMILES is read from it. * marks the point of attachment. Cbz = O=C(OCc1ccccc1)*

Test: Viability qHTS for spleen associated tyrosine kinase inhibitor (SYKi) drug resistant MV4-11 cells (AID 1963824); further: nearly all actives have a fitted effect of over 35% in size
Settings: SYKi-resistant MV4-11 viability, CellTiter-Glo, 72 h; series mostly up to 45 µM; viability, % of control: at the top concentration
Description: Department of Medicine, Hematology/Oncology
University Hospital Frankfurt, Germany.
Trials have shown promising clinical activity of the selective SYK inhibitor entospletinib in patients with high expressing HOXA9/MEIS1 acute leukemias. As the development of resistance mechanisms is a common problem in the use of targeted drugs, we performed a chemical library screen to identify drug sensitivities in SYK inhibitor resistant AML cells. […] Glucocorticoids are potent immunosuppressants which work in part by inhibiting the transcription of cytokine genes.
Described herein is a viability screen to look for activity in the SYK inhibitor drug resistant cell line against four NCATS compound libraries (MIPE 5.0, NPC, NPACT, and Kinase) totaling 11372 compounds. Active hits were reacquired for confirmation and further secondary assay testing.
SEQUENCE No. (e.g., 1, 2, 3, etc.); […] (e.g., Cells, Incubation, Reagent, etc.); VALUE; DESCRIPTION.
1; Media; 2uL; white, solid-bottom Corning assay plate.
2; Compounds; 23nL; Echo acoustic dispenser.
3; Cell; 5uL; 500 cells per well.
4: Incubation; 72hr; 37 C, 5% CO2, 95% humidity.
5; Reagent; 3uL; CellTiter-Glo reagent (Promega).
6; Incubation; 10min; room temperature.
7; Detection; Luminescence; ViewLux plate reader (PerkinElmer).
NOTES (numbers refer to Sequence numbers above
1. Quantitative high-throughput screening (qHTS) of small molecule compounds was conducted on drug resistant SYKi MV4-11 cell line.
2. Twenty-three nanoliter of small molecule compounds were added to each assay plates using the Echo acoustic dispenser (Beckman Coulter).
3. Cells were seeded into the assay plates at a final density of 500 cells in 5uL of media per well using the Multidrop Combi dispenser.
4. Plates were covered with stainless steel gasketed lids and incubated for 72 hours at standard cell culture conditions.
5. Viability was assessed by adding 3uL of CellTiter-Glo detection reagent (Promega).
6. Plates were covered with gasket lids and incubated for 10 minutes at room temperature.
7. Luminescence was measured on a ViewLux plate reader (PerkinElmer).
Potency means the concentration at half of the fitted maximal effect.

| SMILES | viability, % of control | Potency |
| --- | --- | --- |
| CC1CCC2C(C)(C)C(O)CCC2(C)C12Cc1c(O)cc3c(c1O2)CN=C3N (stereo not given) | 71.5% (inactive) | – |
| O=C1c2c(O[C@@H]3O[C@H](CO)[C@@H](O)[C@H](O)[C@H]3O)cc(O)cc2OC1(O)Cc1ccc(O)cc1 (stereo not given in full) | – | 3.17 µM (active) |
| NCCNCCNCCNCCN | 109% [at 9.25 µM] (inactive) | – |
| CC(C)C[C@@H](C=O)NC(=O)[C@H](CC(C)C)NC(=O)[C@H](CC(C)C)NC(=O)OCc1ccccc1 (Cbz-Leu-Leu-Leu-aldehyde) | – | 1.05 µM (active) |
| CC1(C)Cc2c(-c3ccccc3)c(-c3ccc(Cl)cc3)c(CC(=O)O)n2C1 | – | 9.2 µM (active) |
| CCN(CC)CCCS(=O)(=O)N[C@H](CCc1ccccc1)c1nc(Cc2ccc(Br)cc2)no1 | – | 20.6 µM (active) |
| C/C=C/C=C/C(=O)OC1CC/C=C/C(O)C(O)C(CCC)OC1=O (stereo not given) | 65.4% (inactive) | – |
| C=CC(=O)N1CCC[C@@H](n2nc(-c3cccc(C(=O)Nc4ccc(C(C)C)c(C)c4)c3)c3c(N)ncnc32)C1 | – | 2.31 µM (active) |
| CC(=O)OC1C(O)CC2(C)C(CCC3(C)C2CC=C2C4C5(CCC(CO[C@@H]6O[C@H](CO)[C@@H](O)[C@H](O)[C@H]6O)(OC5=O)C4(C)O)C(O)CC23C)C1(C)C (stereo not given in full) | 68.8% [at 17.3 µM] (inactive) | – |
| O=C1c2c(O)cc(O)cc2OC(c2ccc(O)c(O)c2)C1O (stereo not given) | 80.9% (inactive) | – |
| CN(C(=O)CN(CCO)CC(=O)N(C)C(C)(C)Cc1ccccc1)C(C)(C)Cc1ccccc1 | – | 9.44 µM (active) |
| COc1ccc(-c2cc(=O)c3c(O)cc(O)cc3o2)cc1O | – | 10.5 µM (active) |
| Cn1cc(-c2cnn3c(N)c(Br)c([C@@H]4CCCNC4)nc23)cn1 | – | 731 nM (active) and 468 nM (active) |
| NS(=O)(=O)c1ccc(S(=O)(=O)Nc2cccc3c(Cl)c[nH]c23)cc1 | – | 0.332 µM (active) |
| O=c1cc(-c2ccccc2)oc2cc(O)cc(O)c12 | – | 16.6 µM (active) |
| CN[C@@H](C)C(=O)N[C@H](C(=O)N1CCC[C@H]1c1nc(C(=O)c2ccc(F)cc2)cs1)C1CCCCC1 | – | 1.05 µM (active) |
| O=C1C[C@@H](c2ccc(O)cc2)Oc2cc(O)ccc21 | – | 14.6 µM (active) |
| Cc1[nH]c2ccc(F)cc2c1-c1nc2c3cccnc3c3ncccc3c2[nH]1 | – | 0.184 µM (active) |
| CC1(C)CC[C@]2(C(=O)O[C@@H]3O[C@H](CO[C@@H]4O[C@H](CO)[C@@H](O)[C@H](O)[C@H]4O[C@@H]4O[C@H](CO)[C@@H](O)[C@H](O)[C@H]4O)[C@@H](O)[C@H](O[C@@H]4O[C@H](CO)[C@@H](O)[C@H](O)[C@H]4O)[C@H]3O)CC[C@]3(C)C(=CCC4[C@@]5(C)CC[C@@H](O)[C@@](C)(C(=O)O[C@@H]6O[C@H](CO)[C@@H](O)[C@H](O)[C@H]6O)C5CC[C@]43C)[C@@H]2C1 (stereo not given in full) | 80.3% [at 9.25 µM] (inactive) | – |
| CCOCCn1c(N2CCCN(C)CC2)nc2ccccc21 | 89.7% (inactive) | – |

| SMILES | viability, % of control | Potency |
| --- | --- | --- |
| CN1CCN(c2cccc(Nc3nc4c(-c5ccc(S(C)(=O)=O)cc5)cccn4n3)c2)CC1 | – | 130 nM (active) and 296 nM (active) |
| CO[C@H]1/C=C/O[C@@]2(C)Oc3c(C)c(O)c4c(O)c(c(/C=N\N5CCN(C6CCCC6)CC5)c(O)c4c3C2=O)NC(=O)/C(C)=C\C=C\[C@H](C)[C@H](O)[C@@H](C)[C@@H](O)[C@@H](C)[C@H](OC(C)=O)[C@@H]1C | – | 11.8 µM (active) |
| O=C(c1ccco1)N1CCNCC1 | 92.4% (inactive) | – |
| CCC(=O)N[C@H]1CC[C@H](C(=O)N(C)c2ccc(-c3nc4ccccc4o3)cc2)C1 | – | 14.8 µM (active) |
| C[C@]12CCC(=O)C=C1CC[C@@H]1[C@@H]2[C@@H](O)C[C@@]2(C)[C@H]1CC[C@]2(O)C(=O)CO | – | inactive |
| Cc1cc(C(C#N)c2ccc(Cl)cc2)c(Cl)cc1NC(=O)c1cc(I)cc(I)c1O (stereo not given) | – | 18.8 µM (active) and 23.1 µM (active) |
| CNc1c2c(nn1C)CCCC2 | 74.7% (inactive) | – |
| CCOc1ccccc1OCC1CNCCO1 (stereo not given) | 85.5% (inactive) | – |
| Cc1nc(Nc2cnn(C3CCNCC3)c2)nc2c1N(C)C(=O)c1cc3ccccc3cc1N2C | – | 6.51 µM (active) |
| COc1cnc(-c2ccc(Cn3c(CC(C)(C)C(=O)O)c(SC(C)(C)C)c4cc(OC[C@@H]5Cc6ccccc6N5C(C)=O)ccc43)cc2)nc1 | – | 12.8 µM (active) |
| COC(=O)C1=CO[C@@H](O[C@@H]2O[C@H](CO)[C@@H](O)[C@H](O)[C@H]2O)[C@@H]2C(C)CC(=O)[C@]12O (stereo not given in full) | 89% [at 17.3 µM] (inactive) | – |
| Oc1cc(CNC(=S)/C=C/c2cc(O)c(O)c(Br)c2)cc(O)c1O | – | 1.84 µM (active) |
| CC(C)c1cc2c(c(O)c1O[C@@H]1O[C@H](CO)[C@@H](O)[C@H](O)[C@H]1O)CC1(O)CCC(O)C(C)(C)C1CC2 (stereo not given in full) | 107% [at 17.3 µM] (inactive) | – |
| O=NN(CCCl)C(=O)NC1CCCCC1 | – | inactive |
| C=CC(=O)N1CCC[C@H](n2c(=O)n(-c3ccc(Oc4ccccc4)cc3)c3c(N)ncnc32)C1 | – | 1.66 µM (active) |
| CCn1c(-c2nonc2N)nc2cnc(Oc3cccc(NC(=O)c4ccc(OCCN5CCOCC5)cc4)c3)cc21 | – | 3.66 µM (active) and 5.25 µM (active) |
| Nc1nc(N)c2nc(-c3cccc(Cl)c3)c(N)nc2n1 | – | 1.48 µM (active) |
| Cc1[nH]nc(C(F)(F)F)c1Cc1sc2c(c1C(=O)N1C[C@](C)(O)CO1)c(=O)n(C)c(=O)n2C(C)C | – | inactive |
| C1=C/COCc2cc(ccc2OCCN2CCCC2)Nc2nccc(n2)-c2cccc(c2)COC/1 | – | inactive and 130 nM (active) |
| CC1(C)CC[C@]23CO[C@@]4(CCC5[C@@]6(C)CC[C@H](O[C@@H]7OC[C@H](O[C@@H]8O[C@H](CO)[C@@H](O)[C@H](O)[C@H]8O)[C@H](O)[C@H]7O[C@@H]7O[C@H](CO)[C@@H](O[C@@H]8O[C@H](CO)[C@@H](O)[C@H](O)[C@H]8O)[C@H](O)[C@H]7O)[C@@](C)(CO)C6CC[C@@]5(C)[C@]4(C)C[C@H]2OC2OCC(O)C(O)C2O)C3C1 (stereo not given in full) | – | 3.09 µM (active) |
